About 1,900 (0.58%) of roughly 330,000 compounds were called active. About 4% were inconclusive and are not listed. No stated cut-off is given here; in the data, inconclusive means inhibition above about 70% without an active follow-up result; inactive means below that. The list is a sample of the results. Potency and affinity values are given separately. Where a SMILES comes first, the peptide text is derived from it. [ ]: non-standard residue; d: D form. The star is where a group is joined. ξ: configuration not given here. Cbz = O=C(OCc1ccccc1)*; ξS = NC(CO)C(=O)O
Assay: M. tuberculosis growth inhibition, HTS (AID 449762);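 further: bacterial growth assessed after seven days of incubation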
Settings: M. tuberculosis H37Rv growth inhibition, 7H9 media; at 25 µM; active compounds read high
With CCCCC(=O)Nc1cccc(-c2nn3c(C)nnc3s2)c1 the inhibition was 8.49% (inactive). For Cc1cc(/C=C2/C(=O)NN(c3ccccc3)C2=O)c(C)n1-c1ccc(O)cc1, the inhibition was 5.28% (inactive). For O=C1NN(c2cccc(Br)c2)C(=O)/C1=C\c1ccc(O)cc1, the inhibition was 1.89% (inactive). In the case of CN(CC1COc2ccccc2O1)C(=S)NC1CCCCC1 (stereo not given), the inhibition is reported as -4.56% (inactive). In the case of Cc1ccc(CNC(=O)c2ccc(Cn3nc(C)c(Cl)c3C)o2)cc1, the inhibition is reported as -10.1% (inactive). In the case of COc1cc(/C=N\NC(=O)c2ccc(Cn3nc([N+](=O)[O-])c(Cl)c3C)o2)ccc1O, the inhibition is reported as -5.71% (inactive). In the case of Cc1nn(Cc2ccc(C(=O)NN)o2)c(C)c1Cl, the inhibition is reported as -6.65% (inactive). With Cc1c(Cl)c([N+](=O)[O-])nn1Cc1ccc(C(=O)N/N=C\c2ccccn2)o1 the inhibition was 0.01% (inactive). In the case of COc1ccc(NC(=O)C(C)N(C)Cc2ccc3ccccc3c2)cc1 (stereo not given), the inhibition is reported as 0.65% (inactive). In the case of NC(N)=NCCCC(NC(=O)c1ccccc1)C(=O)Nc1ccc2ccccc2c1 (stereo not given), the inhibition is reported as 69.1% (inactive). With O=C(CSc1ccc2nnc(-c3ccc(F)cc3)n2n1)NCc1ccco1 the inhibition was -4.01% (inactive). For CC1(C)C([N+](=O)[O-])C(c2ccc(Cl)cc2)NC(c2ccc(Cl)cc2)C1[N+](=O)[O-] (stereo not given), the inhibition was 61.2% (inactive). For CCOc1ccc(NC(=O)CSc2ccc3nnc(-c4cccnc4)n3n2)cc1, the inhibition was -11.5% (inactive). In the case of CCN(CC)C(=S)Nc1ccc(Cl)c(Cl)c1, the inhibition is reported as 7.74% (inactive). With O=C(Cc1ccccc1)NNC(=O)Nc1ccc(Cl)c(Cl)c1 the inhibition was 9.99% (inactive). With Cc1ccc2nc(CSc3nnc(-c4ccncc4)n3C)cc(=O)n2c1 the inhibition was -4.97% (inactive). With CCc1nc(SCc2nnc(-c3ccc(C)cc3)o2)c2c(C)c(C)sc2n1 the inhibition was -15.8% (inactive). In the case of O=C1NCC(c2ccccc2)C1C(=O)N/N=C/c1ccc(Cl)s1 (stereo not given), the inhibition is reported as -0.33% (inactive). In the case of O=C1NCC(c2ccccc2)C1C(=O)N/N=C\c1ccc(-c2cccc(Cl)c2Cl)o1 (stereo not given), the inhibition is reported as 24.5% (inactive). With COCCNC(=O)C1CC2Cn3c(nc4cc(Cl)c(Cl)cc43)C2N1C (stereo not given) the inhibition was 2.07% (inactive). With O=C(NCC1CCCO1)c1cc([N+](=O)[O-])ccc1N1CCC(Cc2ccccc2)CC1 (stereo not given) the inhibition was 32.2% (inactive). For CCOC(=O)CNC(=O)C(CO)NC(=O)OCc1ccccc1 (stereo not given) (Cbz-[ξS]-Gly-OEt), the inhibition was 5.25% (inactive). In the case of CCNC(=O)C(Cc1ccccc1)NC(=O)OCc1ccccc1 (stereo not given), the inhibition is reported as -4.3% (inactive). In the case of COc1cc(OC)cc(C(=O)N[C@H](C(=O)Nc2ccc(NC(C)=O)cc2)C(C)C)c1, the inhibition is reported as -0.98% (inactive). For O=c1c(Cc2ccccc2)c(O)ccn1Cc1ccc2c(c1)OCO2, the inhibition was 3.04% (inactive). For O=C(Nc1cc(=O)[nH]c2nc(-c3ccccc3)nn12)c1ccc(Cl)cc1, the inhibition was -2.49% (inactive). With O=C(Nc1cc(=O)[nH]c2ncnn12)c1ccco1 the inhibition was -17.4% (inactive). In the case of COCCN(C(=O)COC(=O)/C=C/c1ccc(C)o1)c1c(N)n(Cc2ccccc2)c(=O)[nH]c1=O, the inhibition is reported as -11.7% (inactive). In the case of COc1cccc2c1OCC(C(=O)O)C2 (stereo not given), the inhibition is reported as -0.01% (inactive). With COc1ccccc1N1CCN(C(=O)C2CC=CCC2C(=O)O)CC1 (stereo not given) the inhibition was -1.32% (inactive). With Cc1ccc(C)c(NC(=S)N(C)C)c1 the inhibition was 1.85% (inactive). In the case of Cc1ccc(C)c(NNC(=O)C(=O)NNc2cc(C)ccc2C)c1, the inhibition is reported as 52.8% (inactive). With O=C(Nc1cccc(S(=O)(=O)N2CCCCC2)c1)c1ccc2ncsc2c1 the inhibition was -3.33% (inactive). In the case of CC(=O)c1cccc(NC(=O)c2ccc(S(=O)(=O)N3CCCCC3)cc2)c1, the inhibition is reported as -2.95% (inactive). In the case of COc1ccc(N(C(=O)Cn2cnc3ccccc32)C(C(=O)NC2CCCCC2)c2ccccc2)cc1 (stereo not given), the inhibition is reported as 0.85% (inactive). In the case of COc1ccc(NS(=O)(=O)c2cccc(NC(=O)CNC(C)=O)c2)cc1, the inhibition is reported as 3.07% (inactive). With Cc1ccc(C(O)c2nc3ccccc3n2C)cc1 (stereo not given) the inhibition was 6.67% (inactive). In the case of CN1C(=O)Cn2c1nc1ccccc12, the inhibition is reported as 6.02% (inactive). With Cc1cccc(C)c1NC(=S)N(CCN(C)C)C(C)c1ccccn1 (stereo not given) the inhibition was -5.58% (inactive). For CN(Cc1cccs1)C(=O)CCc1c[nH]c2ccccc12, the inhibition was 4.68% (inactive). With COC(=O)c1ccc(CSc2nc(C(F)F)cc(C)c2C#N)o1 the inhibition was -2.24% (inactive). For COC(=O)c1ccc(CSc2ncnc3ccccc23)o1, the inhibition was -4.26% (inactive). With O=C(NNc1ncnc2ccccc12)c1cccc(Cl)c1 the inhibition was -0.01% (inactive). With CN(Cc1cccc(F)c1)C(=O)c1cccc(S(=O)(=O)N2CCN(Cc3ccccc3)CC2)c1 the inhibition was -18.2% (inactive). In the case of Cc1ccc(CNC(=O)c2ccc(NC(=O)C3=CSCCO3)cc2)cc1, the inhibition is reported as -1.39% (inactive). In the case of O=C(Nc1ccc(C(=O)NCc2ccc(F)cc2)cc1)C1=CSCCO1, the inhibition is reported as -4.67% (inactive). For Cc1nc(-c2ccc(Cl)cc2)sc1C1(C)CC(c2ccc(Cl)cc2)=NO1 (stereo not given), the inhibition was 0.85% (inactive). In the case of Cc1nc(-c2ccccc2)sc1C1(C)CC(c2ccc(C#N)cc2)=NO1 (stereo not given), the inhibition is reported as -2.7% (inactive). With c1ccc(-c2cc3ccccc3cn2)cc1 the inhibition was 12.7% (inactive). For Cc1cnc(NC2=NCCC2)s1, the inhibition was 4.98% (inactive). In the case of CCCNC(=O)c1ccc(COc2ccc(C(C)(C)C)cc2)o1, the inhibition is reported as 1.87% (inactive). In the case of COc1ccccc1NC(=O)c1nn(-c2ccccc2)ccc1=O, the inhibition is reported as 5.5% (inactive). In the case of CN(CC(=O)NC(=O)NCc1ccco1)Cc1nc2ccccc2c(=O)[nH]1, the inhibition is reported as -5.09% (inactive). With O=C(OC(C(=O)NCc1ccc2c(c1)OCO2)c1ccccc1F)c1ccco1 (stereo not given) the inhibition was 2.01% (inactive). In the case of C/C(CC(=O)Nc1ccc2c(c1)OCCO2)=N\NC(=O)c1ccccc1Cl, the inhibition is reported as 5.1% (inactive). With COc1ccccc1C(=O)N/N=C(\C)CC(=O)Nc1ccc2c(c1)OCCO2 the inhibition was 1.17% (inactive). For CC(C)(C)c1ccc(C(=O)NCCCNC(=O)c2ccccn2)cc1, the inhibition was 8.46% (inactive). In the case of COC(=O)c1c(NC(=O)CCC(=O)O)sc2c1CCCCC2, the inhibition is reported as 19.9% (inactive). With COc1ccc(OC)c(Nc2nc(N)c([N+](=O)[O-])c(NC3CCCCC3)n2)c1 the inhibition was -3.37% (inactive). With Nc1nc(Nc2ccccc2)nc(NC2CCCCC2)c1[N+](=O)[O-] the inhibition was 29.1% (inactive).

Reference: PubChem BioAssay AID449762 (Southern Research Specialized Biocontainment Screening …, 2010)
